In all, about 4,500 sequences were measured (“median log2 fold change of GCK-ALFA target abundance (FLAG IP / Myc IP barcode read proportion)”: median about 0.078, lowest 2% from about -0.6 on). The full list was thinned out, with the lowest values kept by preference.
B1: GBRAP_35_5623 (protein)
chain: NTDKEIAEAVVAVLEDTLLAKDTVPADTFIDTAIKVARLGIEVAKELKEYKENAKKILEAVEKLLKAAKERAKETGAPEEKLKEIEKLLKEVEELKKKLE
B2: GBRAP_11_2643 (protein)
chain: KKEKLKKAAELAKKAIEALKKLLEEGVDNEELRKKIEELLEELSKLVKEYADESLKKLVEIAKELWKKSLEDPENAEEYVKNLLAALRVLSAELEEEIEE
B3: GBRAP_160_4726 (protein)
chain: SERIREFVERFEERFLETIEATEDESKEEQAAMFRGTAGEILMEALEEPFLSDEMEDVVAEELDALVAELEANWDASKEEKKAIVREHMERLRERLLALA
B4: GBRAP_160_4491 (protein)
chain: SAKVEEAKKEVKAIVDDAVDAIAEAPADQRAAIARAYAGDIVQTLLELGVVTDEQAETVLDTAEAGLAAVVAASAAGAAAAAAAAAALVATLNDMIKKFS
B5: GBRAP_14_3817 (protein)
chain: MEELKKKIKEILDDLYEELVEDIGLDEEKVKKLIDKALEEIFKALDDPEGSEEKIKEIMEKLKKEIEKLAAELGADEAAAARALVTDAEYEIDEAIEEAK
B6: GBRAP_160_4228 (protein)
chain: METVEKIVEIFRETFLEALELIEGESEEERRVILDVAVGEIILEVEEIEEATDEMVEIVDERAEKLAERLLAARDASREERRALVEEEAKKLREELEKLA
B7: GBRAP_52_6106 (protein)
chain: ARARVRALVEEALALVRAGREEEARALLEAFARTANEEELELFAEALAELAREAAPEDLDAVWRLAEMAAEALEAAGWPDVLVDDLLARVAAALYERELK
B8: GBRAP_160_4092 (protein)
chain: SEEIEKLIEEIDELRDETKEMIKGESREERATIIRGFGGEVIMLLFESGIVSEEVEDLADELFDELVATVEANPELTEEEIFALIDETVDEIKEAIKEDH
B9: GBRAP_80_6797 (protein)
chain: AAAALAAALAALAEVDAELAARVAAIVATARALGVSDADLADFVAAVLELAKADKEEAAALVDETEALLAEEAARGDTANATAVIRVHAGDALLAVEELE
B10: GBRAP_160_3998 (protein)
chain: SEKLAALKAEIAAILAETLELARGEDAAERLAVVRVMGGQILLTLEESGIVSDEALAAVDAILDATAAEVAANPDLTDAELAALLDATLARINAVLEEHS
B11: GBRAP_11_2747 (protein)
chain: KKEKLKEIAKAAEKLAKLLEELIKEGVDNEELLKEAEKALKELKKLVEEYGDESLKKLVEIIEEEFKKAKEDPENALKYLQNALAAARVLAGQVLLDIEE
B12: GBRAP_184_5076 (protein)
chain: AVLEETLRVEDLEEARARLAALRERVADFRGTLVVLVEMPEFERETARAVLEGLAAMKAAGYVTDVTVGFDAPLTEEQVDFVVDTADALGVKVTLALPEE
B13: GBRAP_35_5513 (protein)
chain: SSIDTETEMLVSTLEDATLAVEDLDPETLKKIVESLAELAREFILQNKNDLEALKRVKEELEKLAEALRKRGLDDPLIKEALEKVEEVIKLAEEEIKKIE
B14: GBRAP_160_4713 (protein)
chain: SETAEERKKYVDEEFERAKKLIEGETIEQRAIIVEGTVGEIIMEFVEDEKATDELIDEVIEIGDELVKTILENPNLTLEEIKELIDEAREKMKEAIDKHL
B15: GBRAP_78_6743 (protein)
chain: KAEEVIDETIETLNEALKALSSKPIEEVGDAMLHLLDASEALIEAEEEGFPLEYIEEAARHLAAAIAEIEAKGIELPAEIMAALKASLEALKALAAEKKA
B16: GBRAP_128_3161 (protein)
chain: AVEEAKKKTKELMEKIKNSSLEEVEKLAKELVEMMKTASDEEVEAMAEVILEELPKLSAEKLEILADVLEEKMPELSPFGQNQAADVLVEALNEAEELEE
B17: GBRAP_78_6611 (protein)
chain: ETKEKILKLLEEAEELAREVRKLAPEVAEQAAELEVLLGTAIYMVDTGSESKEEILETLEEAEKAAKELKKLVEGLAEEVQKLVKEALEKIKEAIKLLKE
B18: GBRAP_160_4329 (protein)
chain: SEEFEKLIEFIDEEFEETKELIKGLSLEQVKVLIEGTFGEIIMEMSENESISDELVDFVVAERDALLATLDANPDLSEEEIKALIDEARERIKEALKKEA
B19: GBRAP_125_3108 (protein)
chain: SEEEILEALKRLAKALGFSEEEAEEAAELARKFSVKQTLYALFLAEGEEELADLVEKLTEEQAKRALLKLAKWLEENPNATKEEVLEQAKKILEEELAKQ
B20: GBRAP_125_3105 (protein)
chain: MEEEILEALKLLAKALGFDDEDAEEAARLAREFSVKMTLYALLKAEGEEELADLVEKLTEEQAKKVLLKVAEWLKKNPNATKEEVLKKLKEVILEELEKA
B21: GBRAP_9_7175 (protein)
chain: LKEAAKKAIEGLKEAKEFALEVVPEEKKEEINAAFDELIETVKKMQADDSVTKEEFRETLEKGFDKIIELAKKNLDPEIAAIVETELLTIKAEVDELLDE
B22: GBRAP_160_3978 (protein)
chain: SEEIEKLKKEIKELAEEAKELIEGESYEERLTIVRVMFGEILMLLMSNENVSDETEEEVAKVGDETIAYLEANPDLTEEEIKELIKEAEKKIFEILEKNE
B23: GBRAP_160_4224 (protein)
chain: METVEKLVKIFRENFEEALELIEGESLEEQKVILDVAAGEVILEAEEIEEATEEMVEIVDKKAEEAREELLEAREASKEEKRKLIEEHAEKLRKELEKVA
B24: GBRAP_74_6499 (protein)
chain: SAATEAAAEEFAALLRAGASYEELMAHLAKMNVEALNAAVIKATEVARANADELTEEQIDALAELADRVFAESEDPEAIKAAGELVKILYERELRLEAER
B25: GBRAP_74_6501 (protein)
chain: AAADEAAAEEFAELLRRGASYEELMAHIAEMNVAALDLAVIKATEEARENAEKLTEEQIDALAELADRVFAESENPEAIAAAGELVKILYETEERRRAEE
B26: GBRAP_26_5460 (protein)
chain: MEEAERAAEAEVRAIAARLPDPRVAAAVVAEFSTELLEAEEAIENGEDPKEAFRKAREEFLAEARELMEEAGLSPEEIAAFEAELSAVFDKLEAEVLAEL
B27: GBRAP_52_6294 (protein)
chain: SMEEVEKKAKEIVELVKEGKLEEAIELAKKFVEENSLEEALELGKLLIEKIEELTPEEAELMLEVIEALAEEIEKEFGAEEEADILEAEAAAAAYKVLQK
B28: GBRAP_160_4717 (protein)
chain: SETAEKLKEYVDEEFDEAEELMKGESIEQRAIILEGTVGEIIMELFENPDASDELIDEVLKIGDEAVATLKANPDLSDEEIEELLDEARDKMKEAIDKHL
B29: GBRAP_137_3636 (protein)
chain: PNVTITTKTEDDLVEINIEFDDPELAEEVAELIEDVAHKHGALALSIEINEDGTLDATIWVPKEKAQALLDALIKALKEKFNATVTVIDEDTGEVKTIKA

The binders below were run against GABARAP, O95166 (assay: median log2 fold change of GCK-ALFA target abundance (FLAG IP / Myc IP barcode read proportion) (log2 ratio); each designed protein is fused to an ALFA-tag nanobody in HEK293 cells to bring the named protein to FLAG-tagged glucokinase (GCK); Myc marks an untargeted standard; higher = target protein stabilised (more abundant)). Conditions: target protein: 3xFLAG-MCP-GCK-ALFA reporter; HEK293 landing pad (RPLP).
Sequence of GABARAP, O95166 (O95166 whole entry, the tested form may be a part): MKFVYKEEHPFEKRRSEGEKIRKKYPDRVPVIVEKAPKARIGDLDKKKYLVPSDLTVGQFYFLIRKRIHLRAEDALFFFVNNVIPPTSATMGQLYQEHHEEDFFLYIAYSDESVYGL
Summary of the method: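 The readout is target abundance, the per-binder median log2 ratio of FLAG to Myc barcode read proportions. It came from HEK293 landing-pad cells carrying a recombined ALFA-nanobody-fused binder library, induced with 2 μg mL^−1 doxycycline and transfected with a plasmid for a FLAG-tagged target and a Myc-tagged standard. After 48 h, lysates were immunoprecipitated with anti-FLAG and anti-Myc, and circular RNA barcodes were reverse transcribed, amplified and sequenced. Each barcode needed a proportion of at least 10^−7 in both replicates and each binder at least 3 barcodes per replicate, a pseudocount of 10^−6 was added, and the replicates were pooled.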
For B1, the “median log2 fold change” value was -0.669. In the case of B2, the “median log2 fold change” value is reported as 0.271. With B3 the “median log2 fold change” value was 0.0951. In the case of B4, the “median log2 fold change” value is reported as -1.1. With B5 the “median log2 fold change” value was -0.057. B6 was tested, and the “median log2 fold change” value was -0.393. B7 was tested, and the “median log2 fold change” value was -0.266. B8 was tested, and the “median log2 fold change” value was -0.649. B9 was tested, and the “median log2 fold change” value was -0.147. In the case of B10, the “median log2 fold change” value is reported as -0.533. With B11 the “median log2 fold change” value was -0.119. B12 was tested, and the “median log2 fold change” value was 0.0481. B13 was tested, and the “median log2 fold change” value was 0.222. With B14 the “median log2 fold change” value was -0.628. B15 was tested, and the “median log2 fold change” value was -0.0804. B16 was tested, and the “median log2 fold change” value was 0.0696. For B17, the “median log2 fold change” value was 0.172. In the case of B18, the “median log2 fold change” value is reported as -0.22. With B19 the “median log2 fold change” value was -0.437. For B20, the “median log2 fold change” value was -0.694. B21 was tested, and the “median log2 fold change” value was 0.286. In the case of B22, the “median log2 fold change” value is reported as 0.206. In the case of B23, the “median log2 fold change” value is reported as -0.617. In the case of B24, the “median log2 fold change” value is reported as -0.772. For B25, the “median log2 fold change” value was 0.0485. For B26, the “median log2 fold change” value was 0.197. B27 was tested, and the “median log2 fold change” value was 0.0653. B28 was tested, and the “median log2 fold change” value was -0.000956. For B29, the “median log2 fold change” value was -0.117.

Reference: the supplement of paper PMC12632987
